Hit rate of the full screen: of about 200,000 compounds, about 670 (0.34%) were called active. The sample holds actives, similar compounds and a random draw of the others, so the mix is not that of the screen. Unmarked numbers belong to inactive results. Rule as the data show it: active = activation above about 22%; inactive = the rest.

Peroxisome proliferator-activated receptor gamma (Homo sapiens), sequence (P37231 whole entry, looked up, the tested form may be a part): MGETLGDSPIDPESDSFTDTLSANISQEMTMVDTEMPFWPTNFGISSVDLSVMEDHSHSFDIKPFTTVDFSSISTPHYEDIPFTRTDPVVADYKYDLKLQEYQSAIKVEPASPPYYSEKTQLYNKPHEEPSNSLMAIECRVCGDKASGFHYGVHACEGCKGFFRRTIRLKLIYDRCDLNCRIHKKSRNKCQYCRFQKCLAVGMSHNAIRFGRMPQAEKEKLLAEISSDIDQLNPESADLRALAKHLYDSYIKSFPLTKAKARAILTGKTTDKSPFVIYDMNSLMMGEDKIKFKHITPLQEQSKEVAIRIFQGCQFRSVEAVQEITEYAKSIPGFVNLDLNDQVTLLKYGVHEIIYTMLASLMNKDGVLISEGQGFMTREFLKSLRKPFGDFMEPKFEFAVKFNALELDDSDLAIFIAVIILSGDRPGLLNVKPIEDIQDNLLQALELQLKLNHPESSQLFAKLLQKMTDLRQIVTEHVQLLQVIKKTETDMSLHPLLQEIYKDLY

The assay addresses Peroxisome proliferator-activated receptor gamma (Homo sapiens) (UniProt P37231). The assay can be described thus: agonists of PPARg-SRC-2 recruitment, primary screen, biochemical, HTS (AID 1032).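 Also: 0% = vehicle and 100% = reference agonist.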 The note with it: PPARgamma LBD-SRC-2 recruitment, at 8 µM, active compounds read high.
As for `C=CCn1c(-c2sc(-c3ccccc3)nc2C)n[nH]c1=S`, the activation was 7.03%.

With `CN(C)S(=O)(=O)c1cccc(NC(=S)NCc2ccc3c(c2)OCO3)c1`, the activation is 4.42%.

In the case of `CCCCOC(=O)c1ccc(NC(c2ccc(C)cc2)P(=O)(OC)OC)cc1` (configuration not stated), the activation was 7.71%.

As for `Cn1c(-c2sccc2OCc2cccc(C(F)(F)F)c2)n[nH]c1=S`, the activation was 3.72%.

For `O=C(c1ccc(F)cc1)N1CCC(n2nnc3ccccc32)CC1`, the activation was -10.4%.

Turning to `CSc1c(SCc2ccccc2)cnn(Cc2ccccc2)c1=O`, the activation is 28% (active).

In the case of `CCN(/N=C/c1ccccc1)c1cc(=O)n(C)c(=O)[nH]1`, the activation is -3.6%.

As for `COc1cccc(NC(=O)C(Sc2nc3ccccc3c(=O)n2CC(C)C)c2ccccc2)c1` (configuration not stated), the activation is 1.13%.

Take `CCOC(=O)/C=c1\s/c(=C\c2ccc(C#N)cc2)c(=O)n1CC(=O)Nc1cccc(C)c1C`: the activation is 2.46%.

Turning to `O=C(Cc1ccc(Br)cc1)N1CCN(c2ccccn2)CC1`, the activation was 4.3%.

For `O=C(Oc1cccc(O)c1)C1CCCCC1`, the activation was 1.13%.

Take `CN1CCN(C(c2cc3cc4c(cc3[nH]c2=O)OCCO4)c2nnnn2C2CCCC2)CC1` (configuration not stated): the activation was 4.65%.

Take `CN1CCC(=NNC(=O)CN(c2cccc(Cl)c2)S(C)(=O)=O)CC1`: the activation is 10.8%.

`COc1cc2c(cc1OC)CC1(CCCCC1)N=C2`: the activation is 0.25%.

For `Cc1cccc(OC(=O)c2sc3ncn(C)c(=O)c3c2C)c1`, the activation is -5.78%.

In the case of `O=C(Nc1ccc(Cl)cc1)C1c2cccc[n+]2CC(=O)N1Cc1ccc2c(c1)OCO2` (configuration not stated), the activation is -2.95%.

Consider `Oc1ccccc1N1CCN(C(=S)NCc2ccccc2)CC1`, for which the activation is 6.1%.

On to `OCC1(CCc2ccccc2)CCN(Cc2ccc3nsnc3c2)CC1`, for which the activation was 39.5% (active).

On to `COc1ccccc1C1/C(=C(/O)c2ccc(C)cc2)C(=O)C(=O)N1Cc1ccco1` (configuration not stated), for which the activation was -3.88%.

For the molecule `O=C(CSc1ccsc1[N+](=O)[O-])N1CCCCC1`, the activation is 22% (active).

Consider `COc1cc(SC#N)ccc1N=Cc1c(C)[nH]n(-c2ccc(C)cc2)c1=O`, for which the activation was 27.6% (active).

On to `COC(=O)c1[nH]c2ccccc2c1NS(=O)(=O)c1ccc(OC)cc1OC`, for which the activation was 13.7%.

For `O=C(CS(=O)(=O)c1ccccc1)Nc1ccc(S(=O)(=O)Nc2ccccn2)cc1`, the activation was -6.08%.

As for `CC(C(=O)N1CCOCC1)N1c2cccc3cccc(c23)S1(=O)=O` (configuration not stated), the activation is 28.1% (active).

Regarding `CCC(c1nnnn1C1CCCC1)N(Cc1cccs1)Cc1cc2cccc(C)c2[nH]c1=O` (configuration not stated), the activation was 7.3%.

As for `c1ccc(CSc2ncnc3c2sc2nc(N4CCOCC4)c4c(c23)CCCC4)cc1`, the activation is 96% (active).

Turning to `CCOC(=O)c1ccc(NC(=S)N2CCCC2)cc1`, the activation was -1%.

Regarding `CC(CC(=O)Nc1ccccc1)n1ccnc1` (configuration not stated), the activation is 8.08%.

For `Cc1ccc(S(=O)(=O)c2ccc(Cl)cc2)cc1S(=O)(=O)NC(C(=O)O)C(C)C` (configuration not stated), the activation is -4.99%.

With `CCc1ccc(NC(=O)C(C)OC(=O)/C=C/c2cccc([N+](=O)[O-])c2)cc1` (configuration not stated), the activation was 2.51%.

Take `CC1=NNC(=O)C1CCC(=O)N/N=C\c1ccc(Cl)c(Cl)c1` (configuration not stated): the activation was 6.93%.

For `COc1cccc(NCCC(=O)c2cccc([N+](=O)[O-])c2)c1`, the activation was 7.36%.

For the molecule `CCOC(=O)N1CCC(=NNC(N)=O)CC1`, the activation was 3.39%.

For `COc1ccc(N(CC(=O)NC2CCCC2)C(=O)CS(=O)CC(=O)Nc2ccc3c(c2)OCO3)cc1` (configuration not stated), the activation was -7.54%.

With `CN(C)CCOc1ccc(Cl)cc1C(C)(C)C`, the activation was 3.96%.

In the case of `COc1ccc2c(Cl)c(-c3nnco3)sc2c1`, the activation is 22.3% (active).

For the molecule `CN(C)c1ccnc(Oc2ccc(F)cc2)c1C#N`, the activation is 7.04%.

For `COc1ccc(Cl)cc1C(=O)NCc1cn(C)nc1C`, the activation was 8.12%.

Turning to `O=C(NCc1nnc(SCC(=O)N2CCC(Cc3ccccc3)CC2)o1)c1ccco1`, the activation was 0.71%.

Consider `O=C(CSCc1ccc(Cl)cc1)N1CCCCC1`, for which the activation is 7.59%.

`Cc1cccc(-c2ncc(CN3CCC(CO)(CCCc4ccccc4)CC3)cn2)c1`: the activation was 5%.

Take `CSc1ccccc1C(=O)NCc1ccccc1`: the activation was -5.42%.

In the case of `O=C(CSc1cccc2cccnc12)N/N=C/c1cccnc1`, the activation was 27.4% (active).

With `NC(=O)COc1ccc(C23CC4CC(CC(C4)C2)C3)cc1`, the activation is 13.6%.

Regarding `S=c1[nH]cc(-c2ccc(Cl)cc2)n1-c1ccccc1`, the activation is 0.94%.

Regarding `Cc1cccc2cc(CN(Cc3ccc4c(c3)OCO4)Cc3nnnn3C3CCCC3)c(=O)[nH]c12`, the activation is 27.4% (active).

For `Cn1ccc(=NC=C(C#N)C#N)c2ccccc21`, the activation was -3.24%.

As to `O=C(Nc1ccncc1)c1ccccc1[N+](=O)[O-]`, the activation was -0.46%.

In the case of `CN(C)c1ccc(/C=N/N(Cc2ccccc2)c2ccccc2)cc1`, the activation was 11.9%.

For the molecule `O=C1CN(C(=O)CN2C(=O)NC3(CCCCC3)C2=O)c2ccccc2N1`, the activation was -3.02%.

In the case of `CC(=O)n1c(C=Nc2ccccc2)c(O)c2ccccc21`, the activation is 18.1%.

With `CCC(=O)OCCNc1nc(-c2ccccc2)nc2ccccc12`, the activation was 0.25%.

Regarding `COc1ccc(CSc2nc(N3CCOCC3)c3c(c2C#N)CC(C)(C)OC3)cc1`, the activation was -5.06%.

With `CCOC(=O)N/N=C/c1cccnc1`, the activation is 3.1%.

As for `CC(=O)Oc1ccc2c(C)c(CC(C)O)c(=O)oc2c1` (configuration not stated), the activation is -8.79%.

Turning to `O=C(Nc1ccc2cn[nH]c2c1)c1ccc(S(=O)(=O)N2CCOCC2)cc1`, the activation is 3.19%.

Regarding `COc1cc(OC)nc(N/N=C(\c2ccccc2)c2ccncc2)n1`, the activation was -0.95%.

The record behind these values is PubChem BioAssay AID1032 (The Scripps Research Institute Molecular Screening Center, 2008).
